Bioassay records (PubChem)
3T3 cytotox = cytotoxic compounds in NIH 3T3 cells; NIH 3T3 viability, CellTiter-Glo ATP luminescence, 48-72 h; Potency, µM (series often up to 96.7 µM), for inactives: top-dose activity change, negative = cytotoxicity, actives largely listed as inhibitors; 94,000 compounds, 4.3% hits; AID 1345082; note: % is set by controls: 0 for no effect and ±100 for the full control effect; nearly all actives have a fitted effect of over 55% in size
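Luminescent ATP readout (CellTiter-Glo, 10 min RT) after 48 or 72 hr compound exposure of NIH 3T3 cells seeded at 400 cells/well in 1536-well format; quantitative HTS.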
HEK cytotox = HEK 293 cell cytotoxicity | HEK 293 viability, ATP luminescence (CellTiter-Glo), 48-72 h | Potency, µM (top dose mostly 115 µM), inactives show at the highest dose activity change, negative = cytotoxicity, hits mostly inhibitors | 94,000 compounds, 6.6% hits | AID 1345083; note: % is set by controls: 0 for no effect and ±100 for the full control effect; nearly all actives have a fitted effect of over 60% in size
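HEK 293 cells at 250 cells/well were exposed to compounds by pintool transfer for 48 or 72 hr at 37 degree Celsius, 5% CO2. Viability was read as ATP-coupled luminescence with CellTiter-Glo after 10 min at room temperature.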
hNpr1 antagonist = antagonists of human natriuretic peptide receptor Npr1 | P16066 | 76,000 compounds, 1.6% hits | Potency, µM (top dose mostly 46.3 µM), for the others: at the highest dose activity change, negative = inhibition, usual class: inhibitors | HEK293 hNpr1 GloSensor cGMP, ANP-stimulated luminescence; calls by dose curve; note: % is set by controls: 0 for no effect and ±100 for the full control effect; nearly all actives have a fitted effect of over 60% in size
Target sequence (P16066 whole entry, looked up): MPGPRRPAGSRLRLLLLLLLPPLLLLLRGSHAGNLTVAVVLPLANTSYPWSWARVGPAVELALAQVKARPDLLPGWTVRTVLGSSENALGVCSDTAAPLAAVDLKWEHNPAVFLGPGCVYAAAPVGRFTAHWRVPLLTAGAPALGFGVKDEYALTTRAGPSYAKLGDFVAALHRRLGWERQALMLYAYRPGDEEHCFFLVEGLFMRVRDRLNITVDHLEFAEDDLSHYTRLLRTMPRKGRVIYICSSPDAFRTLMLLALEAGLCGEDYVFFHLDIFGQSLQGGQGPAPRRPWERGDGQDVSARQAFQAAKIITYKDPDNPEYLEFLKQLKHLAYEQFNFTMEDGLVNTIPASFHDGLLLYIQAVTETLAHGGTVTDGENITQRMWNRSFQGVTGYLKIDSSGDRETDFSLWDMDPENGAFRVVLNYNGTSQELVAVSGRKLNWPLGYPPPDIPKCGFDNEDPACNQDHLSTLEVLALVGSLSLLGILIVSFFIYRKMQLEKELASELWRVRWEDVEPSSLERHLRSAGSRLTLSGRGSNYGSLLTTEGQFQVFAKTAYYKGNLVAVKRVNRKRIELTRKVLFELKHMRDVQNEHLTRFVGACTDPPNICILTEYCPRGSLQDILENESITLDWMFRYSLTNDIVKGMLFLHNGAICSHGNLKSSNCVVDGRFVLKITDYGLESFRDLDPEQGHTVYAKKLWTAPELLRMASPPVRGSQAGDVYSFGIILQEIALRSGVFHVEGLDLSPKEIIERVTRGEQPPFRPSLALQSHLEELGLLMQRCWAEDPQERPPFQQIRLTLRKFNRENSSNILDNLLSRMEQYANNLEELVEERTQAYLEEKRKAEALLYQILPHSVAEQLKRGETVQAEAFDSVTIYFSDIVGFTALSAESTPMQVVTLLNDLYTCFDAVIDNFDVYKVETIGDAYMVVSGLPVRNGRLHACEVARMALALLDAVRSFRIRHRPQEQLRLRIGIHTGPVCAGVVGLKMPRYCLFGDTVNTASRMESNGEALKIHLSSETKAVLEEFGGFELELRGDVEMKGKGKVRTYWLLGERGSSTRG
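Compound pre-incubated 30 min at room temperature on GloSensor-loaded HEK293 cells stably carrying hNpr1 and the pGS-40F cGMP biosensor. Stimulation uses hNppA at 0.1 nM final; luminescence is taken at baseline and 20 min post-agonist.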
GPT2 inhibitor = GPT2 alanine aminotransferase inhibition. Q8TD30. Recombinant GPT2, coupled pyruvate oxidase/HRP Amplex Red fluorescence. Potency, µM (highest dose often 57.7 µM), for inactives: at the highest dose activity change, negative = inhibition, most hits filed as inhibitors. 100,000 compounds, 0.25% hits; note: % is set by controls: 0 for no effect and ±100 for the full control effect; nearly all actives have a fitted effect of over 60% in size
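Fluorescence read-out: pyruvate from GPT2 turnover coupled to pyruvate oxidase, HRP and Amplex Red (0.2mM ThPP, 0.2U/mL PO and HRP, 50uM Amplex final). Substrates 250uM a-KG, 2mM L-alanine; enzyme 10ng/uL; 30 min RT.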
FLuc inh = Photinus pyralis luciferase inhibition | P08659 | purified P. pyralis luciferase, luminescence, biochemical | Potency, µM (doses to about 115 µM), most hits filed as inhibitors | 76,000 compounds, 2.5% hits | AID 1347043; note: % is set by controls: 0 for no effect and ±100 for the full control effect; nearly all actives have a fitted effect of over 65% in size
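Purified P. pyralis luciferase (10nM final) in 50mM Tris acetate pH 7.5, 10mM Mg acetate, 0.01% Tween-20, 0.05% BSA with 10uM D-luciferin and 10uM ATP. Compounds titrated qHTS. Luminescence imaged on CCD.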
NPR1 antag cnf = confirmation of human Npr1 natriuretic peptide receptor antagonists; Potency, µM (highest dose often 57.6 µM), for the others: top-dose activity change, negative = inhibition, most hits filed as inhibitors; 1,400 compounds, 76% hits; shares compounds with hNpr1 antagonist; AID 1347044; HEK293 hNpr1 cGMP GloSensor luminescence, ANP-stimulated; calls by dose curve; note: nearly all actives have a fitted effect of over 70% in size
NPR2 antag = antagonizes human Npr2, subtype selectivity check | AID 1347046 | HEK293 hNpr2 GloSensor cGMP luminescence, CNP-stimulated | 1,400 compounds, 67% hits | Potency, µM (top dose mostly 57.6 µM), for the others: at the highest dose activity change, negative = inhibition, most hits filed as inhibitors | shares compounds with hNpr1 antagonist; calls by dose curve; note: nearly all actives have a fitted effect of over 70% in size
FLuc inh counter = FLuc enzyme inhibition, Npr1 counter-screen; shares compounds with hNpr1 antagonist; purified FLuc enzyme, luminescence, Km substrate; Potency, µM (top dose mostly 57.6 µM), inactives show at the highest dose activity change, negative = inhibition, hits mostly inhibitors; 1,400 compounds, 0.7% hits; note: 0% is about no effect
GloSensor cGMP = counter-screen for Npr1 antagonists: GloSensor control cell line; shares compounds with hNpr1 antagonist; HEK293 GloSensor cGMP, SNP-stimulated, luminescence; Potency, µM (series often up to 57.6 µM), for the others: top-dose activity change, negative = inhibition, usual class: inhibitors; 1,400 compounds, 69% hits; calls by dose curve; note: % is set by controls: 0 for no effect and ±100 for the full control effect; nearly all actives have a fitted effect of over 70% in size
An asterisk follows results filed as active; i = inactive; ? = inconclusive; nt = no result shown; [ ] = another dose, or the depositor's remark. Only some compounds are listed: those with a hit (about 10% of all), similar ones and a draw of the others. Unless noted, calls come from the whole dose curve; as a rule, active = well fitted curve in the direction sought with a large enough effect; inconclusive = small, poorly fitted or top-dose-only effect, or another doubt; inactive = no such curve, though single readings can be large; an effect the other way counts as inactive or inconclusive. Potency is the fitted concentration of half-maximal effect.

SMILES | 3T3 cytotox | HEK cytotox | hNpr1 antagonist | GPT2 inhibitor | FLuc inh | NPR1 antag cnf | NPR2 antag | FLuc inh counter | GloSensor cGMP
O=C(Nc1cccc(C(F)(F)F)c1)O[C@@H]1CO[C@H]2[C@@H]1OC[C@@H]2NS(=O)(=O)c1cccs1 | ? | ? | -7% | -7% | i | nt | nt | nt | nt
COC(=O)NCCNC(=O)c1ccc(-c2cccc(OC)c2)cc1 | -28%[138 µM] | ? | nt | nt | nt | nt | nt | nt | nt
COc1cccc(CN2CCOC3(CCN(Cc4ccc(C#N)cc4)CC3)C2=O)c1 | ? | ? | ? | 1%[88.5 µM] | i | 35µM* | 40µM* | 2%[86.2 µM] | 35µM*
COc1ccc(C2Cn3nnc(C(=O)N4CCN(C(=O)c5cc(C)ccc5C)CC4)c3CO2)cc1 (stereo unspecified) | ? | ? | ? | i | i | ? | -23% | -1% | -15%
COc1ccc(CCC(=O)N2CCCC(n3cc(-c4nc(-c5ccccc5)no4)nn3)C2)cc1 (stereo unspecified) | ? | ? | 13µM* | i | ? | 24µM* | 24µM* | 12µM* | 24µM*
Cc1ccc(C)c([S+](=O)([O-])c2nnn3c2nc(NCc2ccncc2)c2ccccc23)c1 | ? | -20% | nt | 4% | nt | nt | nt | nt | nt
CCO[C@H]1CN(C2CCN(c3ccc(C)c(Cl)c3)CC2)C[C@@H]1O | ? | ? | 1% | -4% | i | nt | nt | nt | nt
O=C(c1ccc(F)cc1)N1CCC2(CC1)CC(N(Cc1ccc(F)cc1)C1CC1)CCO2 (stereo unspecified) | ? | ? | ? | i | i | ? | ? | 5% | ?
COc1ccc(C2Cn3nnc(C(=O)N4CCN(C(=O)c5cccc(F)c5)CC4)c3CO2)cc1 (stereo unspecified) | ? | ? | ? | i | i | 22µM* | 22µM* | -1% | 22µM*
O=C(NCCN1C(=O)C2(CCCCC2)C1c1ccccc1)C1CC=CC1 (stereo unspecified) | -25% | ? | nt | i | nt | nt | nt | nt | nt
Cc1nc2c(c(-c3ccc(O)cc3)n1)CN(Cc1cccc3ccccc13)CC2 | ? | ? | -16% | -14% | i | -21% | -13%[86.2 µM] | -1%[86.2 µM] | i
COc1cccc(-c2noc(CC3CCN(C(=O)CCCc4ccccc4)CC3)n2)c1 | ? | ? | ? | i | i | ? | ? | 0% | 31µM*
COc1ccc(C2Cn3nnc(C(=O)N4CCN(C(=O)c5ccc(F)cc5)CC4)c3CO2)cc1 (stereo unspecified) | -12% | ? | ? | i | i | 22µM* | ? | -1% | 22µM*
COc1ccc(-n2c(=O)c(C(=O)NCCCc3ccccc3)nc3cccnc32)cc1 | -9% | i | nt | -1% | nt | nt | nt | nt | nt
CCCN1C(=O)Cc2ccccc2C1C(=O)NCc1cc(OC)ccc1OC (stereo unspecified) | -26% | ? | -26% | i | i | ? | ? | 3% | -11%
COc1ccc(S(=O)(=O)N2CCC3(CC2)CC(N(C)Cc2ccccc2)CCO3)cc1 (stereo unspecified) | ? | ? | 11µM* | i | i | 27µM* | ? | 1% | ?
Cc1cccc(N2CCN(C(=O)CC3CCCCN(Cc4ccccc4)C3=O)CC2)c1 (stereo unspecified) | ? | ? | 13µM* | i | i | 19µM* | 22µM* | -1% | 22µM*
CN(C)Cc1ccc(-c2cc3c(ccn3C)c(C(=O)NCc3cccnc3)n2)cc1 | ? | ? | 4%[70.6 µM] | 2%[88.5 µM] | i | nt | nt | nt | nt
COc1ccc(-c2noc(CC3CCN(C(=O)c4ccccc4C)CC3)n2)cc1 | ? | ? | 10µM* | -20% | i | 15µM* | 17µM* | 3% | 12µM*
CC1=C[C@@H](CNCc2ccc(F)cc2)[C@H](C(C)C)C[C@H]1Cc1nnc(C)o1 | ? | ? | -13%[70.6 µM] | 2%[88.5 µM] | i | nt | nt | nt | nt
COCCn1c(CO)nnc1C1CC(NC(=O)c2ccc(F)cc2F)C1 (stereo unspecified) | i | -1% | 8% | -21% | i | nt | nt | nt | nt
CCNC(=O)O[C@@H]1CO[C@H]2[C@@H]1OC[C@@H]2NCC1CCCCC1 | 0%[174 µM] | i | 3%[70.6 µM] | i | i | nt | nt | nt | nt
CCC1c2nccn2CCCN1C(=O)Cc1ccc(OC)cc1 (stereo unspecified) | -11% | -12% | -3% | -6% | i | nt | nt | nt | nt
O=C(C1CCCN1[S+](=O)([O-])c1cccs1)N1CCC(c2nc3ccncc3[nH]2)C1 (stereo unspecified) | -4% | i | nt | i | nt | nt | nt | nt | nt
COc1ccccc1C(CC(=O)NCC(C)C)c1cn(C)c2ccccc12 (stereo unspecified) | -11% | ? | ? | i | i | ? | ? | -2% | -21%
SMILES | 3T3 cytotox | HEK cytotox | hNpr1 antagonist | GPT2 inhibitor | FLuc inh | NPR1 antag cnf | NPR2 antag | FLuc inh counter | GloSensor cGMP
CN(Cc1cccc2cnccc12)C(=O)c1cc(COc2ccc(F)cc2F)on1 | ? | ? | 11µM* | i | i | 24µM* | 22µM* | -1% | 19µM*
Cc1ccc(C(=O)N2CCC3(CC2)CC(N(Cc2ccccc2)C2CC2)CCO3)cc1F (stereo unspecified) | ? | 45µM* | 11µM* | i | i | 24µM* | ? | -3% | 27µM*
Cc1oc(C(O)c2ccccc2F)nc1C(=O)Nc1ccccc1 (stereo unspecified) | ? | ? | -30%[70.6 µM] | 4%[88.5 µM] | ? | nt | nt | nt | nt
CCOc1ccccc1C(=O)N1CCC(Cc2nc(-c3ccc(OC)cc3)no2)CC1 | ? | ? | 11µM* | i | i | 24µM* | 22µM* | 1% | 24µM*
CN(C)c1ccc(C(=O)NCC2CCN(c3cc(-c4ccc(Cl)cc4)[nH]n3)CC2)cc1 | ? | ? | ? | -11% | i | ? | ? | -30% | ?
O=C1CC(c2noc(-c3ccc(-c4ccccc4)cc3)n2)CN1c1ccc(F)cc1 (stereo unspecified) | -21% | -27% | -19% | i | i | nt | nt | nt | nt
Cn1nccc1C(=O)N1CC(c2ncc3c(-c4ccccc4)nccn23)C1 | -22%[138 µM] | ? | -7%[70.6 µM] | -14%[88.5 µM] | i | nt | nt | nt | nt
N#Cc1ccc(C2CCCc3cncn32)cc1 (stereo unspecified) | nt | nt | nt | i | nt | nt | nt | nt | nt
